Reference: PubChem BioAssay AID623959 (National Center for Advancing Translational Sciences (NCATS), 2012)
Hit rate of the full screen: of about 1,400 compounds, fewer than 10 were called active. Another 8% or so got no clear call; they are omitted. Calls come from the whole dose curve; as a rule, active = well fitted curve in the direction sought with a large enough effect; inconclusive = small, poorly fitted or top-dose-only effect, or another doubt; inactive = no such curve, though single readings can be large or run the other way. A selection follows.

target: Transient receptor potential cation channel subfamily V member 1 (Homo sapiens) (UniProt Q8NER1); test: qHTS Assay for Compounds that Act as Potentiators of the Vanilloid Receptor 1: Hit Validation; settings: TRPV1-expressing cells, Fluo-8 calcium influx, capsaicin EC20; series mostly up to 42.1 µM
Sequence (Q8NER1 whole entry, looked up): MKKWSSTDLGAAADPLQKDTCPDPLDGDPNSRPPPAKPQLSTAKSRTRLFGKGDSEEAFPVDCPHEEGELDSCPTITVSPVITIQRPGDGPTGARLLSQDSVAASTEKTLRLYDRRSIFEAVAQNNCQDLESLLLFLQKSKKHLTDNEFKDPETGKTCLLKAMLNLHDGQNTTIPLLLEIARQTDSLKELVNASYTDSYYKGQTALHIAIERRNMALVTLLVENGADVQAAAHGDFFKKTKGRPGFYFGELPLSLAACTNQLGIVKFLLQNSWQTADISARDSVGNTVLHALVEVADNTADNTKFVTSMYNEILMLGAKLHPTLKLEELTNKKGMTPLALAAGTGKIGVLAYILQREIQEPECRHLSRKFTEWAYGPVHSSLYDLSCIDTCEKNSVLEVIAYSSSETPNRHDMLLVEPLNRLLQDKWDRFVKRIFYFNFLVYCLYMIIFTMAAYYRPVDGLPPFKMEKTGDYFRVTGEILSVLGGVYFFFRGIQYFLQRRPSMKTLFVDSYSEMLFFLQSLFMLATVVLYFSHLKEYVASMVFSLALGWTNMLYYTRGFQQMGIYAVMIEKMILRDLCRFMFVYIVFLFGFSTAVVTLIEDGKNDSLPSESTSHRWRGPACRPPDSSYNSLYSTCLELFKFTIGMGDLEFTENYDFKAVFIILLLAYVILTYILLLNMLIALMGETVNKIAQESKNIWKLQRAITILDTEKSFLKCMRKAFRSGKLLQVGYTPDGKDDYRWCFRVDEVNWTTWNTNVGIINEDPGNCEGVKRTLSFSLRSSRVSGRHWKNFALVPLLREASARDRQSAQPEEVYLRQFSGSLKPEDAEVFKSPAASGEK
From the text: The transient receptor potential ion channel, family V, number 1, (TRPV1) is one of the most important molecular transducers of painful stimuli and a potential target for analgesic drug development. Although recent clinical trials with orthosteric antagonists have not produced a successful drug because of a hyperthermia side effect and their tendency to block thermal noxious pain, this ion channel is undeniably well placed in the pain pathway, and the idea of blocking pain signals before they enter the CNS is an excellent concept and of proven efficacy when TRPV1 agonists are used. We propose a new approach involving allosteric modulation to impose an activity-dependent constraint within the context of inflammation and tissue damage that would alter the responsiveness of the channel in a way that an orthosteric vanilloid antagonist cannot achieve. We believe that the allosteric modulator approach has not been explored for this target. The main goal of this proposal is to identify additional, new, potent allosteric modulators of TRPV1 that can be used to investigate TRPV1 function. Our recent report provides evidence of proof of concept, but the compounds are just at the edge of utility in terms of potency. […] The question of whether they can be used as analgesic agents is complex, but if suitable compounds are identified then testing for analgesic properties will be conducted. Compounds identified as agonists were re-tested in the primary screen for hit validation. NIH Chemical Genomics Center [NCGC] NIH Molecular Libraries Probe Centers Network [MLPCN] MLPCN Grant: MH089480 Assay Submitter (PI): Michael Iadarola, National Institute of Dental and Cranofacial Research
Upon TRPV1 activation in TRPV1 cells, the channel opens and extracellular cations flow through the channel into the cytosol. A calcium binding dye (Fluo-8) becomes fluorescent when bound to calcium. This dye is pre-loaded into cells and is used as a marker for calcium influx. The amount of accumulated calcium is precisely quantified using the FDSS kinetic reader and the calcium dye. For the HTS assay, freshly prepared cells are plated at a density of 2000/well in 3 ul medium in 1536-well plates and cultured overnight at 35.5C. Cells will be loaded with 1 ul of the homogeneous calcium dye (ABD Bioquest) at room temperature for 40 to 90 minutes. Plates will be loaded into the FDSS kinetic reader and a 1 sec / cycle for 10 second baseline signal will be measured. Compound library will then be added with a pintool at 23 nl and measured kinetically for 3 minutes. This portion of the read is considered the agonist portion of the screen. Following the 3 minutes of incubation, an on board pipettor will deliver 1 ul of capsaicin for a final concentration equal to the EC20. Signal will be measured kinetically for an additional 2 minutes. This portion of the read is considered the allosteric enhancer portion of the screen. The FDSS reader has a standard filter set capable of measuring calcium bound Fluo-8 (ex=480 and em=520 nm).
Potency is the fitted concentration of half-maximal effect.

Potency, inactive:
COc1ccc(C(=O)N(C)C2CCCN(Cc3ccccc3F)C2)cc1OC (stereo unspecified)
COc1ccc(N=Nc2c(C)[nH][nH]c2=O)cc1
CC(=O)NCC(=O)N(Cc1ccco1)C1(C(=O)NC2CCCC2)CCCCC1
CC(=O)c1cc(-c2ccc(F)cc2)n(CCC(=O)Nc2cccnc2)c1C
CC(=O)Nc1cc(-c2ccccc2)ccc1O
O=C(Nc1ccccc1)Nc1nnc(SCc2ccc(Cl)cc2)s1
Cc1ccc(NC(=O)CSc2nnc(-c3ccccn3)n2C)cc1
COc1ccc(C(=O)NC(CC(C)C)C(=O)O)cc1OC (stereo unspecified)
O=S(=O)(c1ccc2c(c1)OCCO2)N1CCN(c2cccc(Cl)c2)CC1
C=CCOc1c(Br)cc(CNc2ccc3[nH]c(=O)[nH]c3c2)cc1OCC
COc1ccc(NC(=O)c2ccc(Br)c(S(=O)(=O)N3CCOCC3)c2)cc1
CC(C)NC(=O)C1CC=CCC1C(=O)O (stereo unspecified)
Cc1cc(C)c(NS(=O)(=O)c2ccc(NC(=O)CCC(=O)O)cc2)c(C)c1
O=[N+]([O-])C1C(c2ccccc2)=NOC1c1ccccc1O (stereo unspecified)
Cc1ccc(NCc2n[nH]c(=S)n2-c2ccccc2)c(C)c1
COc1ccc(CNC(=O)CCSc2ccc(F)cc2)cc1OC
Cc1nnc(SCC(=O)N(C)CC(=O)Nc2ccc(F)cc2)n1Cc1ccccc1
Cc1cnc(NC(=O)c2cc3c(s2)CCCC3)s1
CC(C)(C)OC(=O)NCCCC[C@H](NC(=O)c1nc[nH]c1C(=O)NCc1ccc(CNC(=O)OC(C)(C)C)cc1)C(=O)OC(C)(C)C
O=C(Cc1nc2ccccc2[nH]1)c1ccc(Cl)cc1
O=C(O/N=C1\CCS(=O)(=O)c2sccc21)c1c(F)cccc1F
CC(=O)NS(=O)(=O)c1ccc(NC(=O)CC(C)c2ccccc2)cc1 (stereo unspecified)
Cc1nn(C)c(C(=O)Nc2ccc(S(=O)(=O)NC34CC5CC(CC(C5)C3)C4)cc2)c1Br
O=C(CSc1nnc(Cc2ccccc2)o1)NC1CC2CCC1C2 (stereo unspecified)
CSCCC(NC(=O)c1ccc(Cl)cc1)C(=O)NC(C)(C)C (stereo unspecified)
O=C(O)c1coc2ccccc12
Cc1ccc(OCC(=O)c2c[nH]c3ccccc23)c([N+](=O)[O-])n1
CC(C)(C)c1ccc(/C=C/C(=O)Nc2ccncc2)cc1
CC(C)(C)C(=O)NNC(=O)c1ccc(Oc2cc(Cl)cc(Cl)c2)o1
Cc1cccnc1NC(N)=S
CCN1C(=O)[C@@H]2[C@H](C1=O)[C@@H]1C(=O)Nc3ccccc3C(=O)N1[C@@H]2c1ccc(Br)cc1
CCOc1ccc(-c2cccc(NS(=O)(=O)c3cc([N+](=O)[O-])ccc3Cl)c2)nn1
O=C(O)c1ccc(Br)cn1
Cc1ccc2c(c1)[C@H]1[C@H](CO2)[C@H](c2ccccc2)[C@]2(C)C(=O)Nc3cc(Cl)ccc3C(=O)N12
COc1ccccc1-c1cc2ccccc2[nH]1
CCNC(=O)NC(=O)C(C)OC(=O)c1cccn1C (stereo unspecified)
O=C(NNC(=O)c1cccc(O)c1)Nc1ccc([N+](=O)[O-])cc1
COc1ccc(C(=O)N/N=C/c2ccc(OC)c(CSc3ccccn3)c2)cc1
CN(c1ccccc1)S(=O)(=O)c1ccc(Cl)c(C(=O)NCCc2c[nH]c3ccccc23)c1
O=C(O)c1ccc(NC(=O)c2ccccc2Br)c(NC(=O)c2ccccc2Br)c1
Cc1cccc(-n2c(=O)[nH]c3c(C(N)=O)nc(CC(C)C)nc32)c1
CC(=O)c1cccc(Nc2nc(-c3ccccc3)nc3ccccc23)c1
NC(=O)C1(c2ccccc2)OC1c1ccccc1 (stereo unspecified)
Cn1c(=O)c2c(-c3ccccc3F)c3c(nc2n(C)c1=O)-c1ccccc1C3O (stereo unspecified)
Cc1c(Cl)ccc2sc(NC(=O)c3ccco3)nc12
O=[N+]([O-])c1ccc(O)c(/C=N/Nc2ccccc2[N+](=O)[O-])c1
COc1ccc(S(=O)(=O)N2CCCC2)cc1C(=O)O
Cc1ccc(S(=O)(=O)NCC(c2cccnc2)N2CCOCC2)cc1 (stereo unspecified)
Cc1cccc(C)c1OCC(=O)Nc1cccc(S(=O)(=O)N2CCCC2)c1
CCc1ccccc1NC(=O)CCC(=O)c1cccs1
COc1ccc(OC)c(NC(=O)CCN2C(=O)c3ccccc3C2=O)c1
CCC(C)Sc1cccc(-c2nc3ccc(Cl)cn3c2NCc2ccccc2)c1 (stereo unspecified)
CC1CCN(C(=O)c2cc(-c3ccc4c(c3)OCO4)on2)CC1
CN1CCN(S(=O)(=O)c2ccc(NC(=O)c3ccc(F)cc3)cc2)CC1
CCN(CC)S(=O)(=O)c1ccc(/C=C/C(=O)Nc2cccc(F)c2)cc1
Cc1nc([N+](=O)[O-])c(C(=O)OCc2ccccc2)n1C
O=C(O)c1sccc1S(=O)(=O)N1CCN(c2ccc(C(F)(F)F)cn2)CC1
Cc1cccc(NC(=S)NCC(c2cccnc2)N(C)C)c1C (stereo unspecified)
Cc1ccc(NC(=O)c2cc(S(=O)(=O)N3CCOCC3)ccc2F)c(C)c1
Cc1ncsc1CCC(=O)N1CCCC(Nc2ccc(C(C)C)cc2)C1 (stereo unspecified)
CCOC(=O)N1CCN(CCC(=O)Nc2cccc(Cl)c2C)CC1
Cn1c(=O)c2ccccc2n(CC(=O)Nc2ccc3c(c2)OCCO3)c1=O
Cc1ccc2c(c1)nnn2C1CCN(C(=O)NCc2ccccc2)CC1
O=C1c2ccc(Oc3ccc([N+](=O)[O-])cc3)cc2C(=O)N1CCCO
Cc1c(N=c2scc(-c3ccccc3)n2C)c(=O)n(-c2ccccc2)n1C
CCOCc1c(C(=O)Nc2ccc(OC)nc2)oc2ccccc12
CCOc1ccc(NS(=O)(=O)c2ccc(OCC(=O)NCCCOC)cc2)cc1
CCN1C(=O)[C@@H]2[C@@H](c3ccc(-c4ccc(F)cc4)cc3)N3CCCC[C@@]3(C(=O)OC)[C@@H]2C1=O
COc1ccc(Cc2c(N)nc(C)nc2N)cc1
CC(C)NC(=O)COC(=O)c1ccc(O)cc1
COc1cccc(/C=C/C(=O)Nc2cccc(C(C)=O)c2)c1OC
CCOC(=O)C(Cc1ccccc1)C(=O)Nc1cccc(C)c1 (stereo unspecified)
CS(=O)(=O)N1N=C(c2cccs2)CC1c1ccc(Cl)o1 (stereo unspecified)
COc1ccc(NC(=O)CCCSc2nc(-c3ccco3)cc(C(F)(F)F)n2)cc1OC
CCc1ccc(OCCCC(=O)NCc2ccccc2)cc1
CC(=O)N1CCN(c2ccc(NC(=O)C(c3ccccc3)c3ccccc3)cc2)CC1
CCOC(=O)c1c(C)c(C(=O)NCC2CCCO2)c(C)n1C (stereo unspecified)
NNC(=O)C1COc2cc3ccccc3cc2O1 (stereo unspecified)
CCO[C@H]1OC(C(=O)NC2CC2)=C[C@@H](c2c[nH]c3ccccc23)[C@@H]1CCCO
CCn1c(Cc2c(C)[nH]c3ccccc23)nnc1SCC(=O)NCc1ccccc1
Cc1cc(C)cc(Oc2nc3ccccn3c(=O)c2/C=C(\C#N)C(=O)NC2CCS(=O)(=O)C2)c1 (stereo unspecified)
N#Cc1ccccc1N1CCN(C(=O)c2ccc(NC(=O)c3ccc(Br)o3)cc2)CC1
COc1ccc(C(=O)Nc2ccc3ccccc3c2)cc1
CCCCn1c(=O)[nH]c(=O)c2c1nc(-c1ccc(OC)c(Br)c1)n2CC(C)C
CCc1ccc(/C=N/NC(=O)c2c[nH]c3ccccc23)s1
Cn1ncc([N+](=O)[O-])c1C(=O)Nc1ccccc1
CS(=O)(=O)Nc1nc2ccccc2[nH]1
CCCCC(=O)Nc1ccc(C(=O)Nc2ccc(S(=O)(=O)N3CCCC3)cc2)cc1
CC(C)c1ccc(OCC(=O)Nc2ccncc2)cc1
COc1cc(/C=N/NC(=S)Nc2cccnc2)cc(OC)c1OC
CC(C)(C)c1ccc(C(=O)NNC(=O)C2CCCCC2)cc1
COc1cc(OC)c(NC(=O)CCc2nc(-c3ccc(C)cc3)no2)cc1Cl
COc1ccc(C2=NCCn3nc4ccccc4c32)cc1
N=C1/C(=C\c2ccc(-c3ccc(C(=O)O)cc3)o2)C(=O)N=C2SC=C(c3ccccc3)N12
Cc1cc(NS(=O)(=O)c2ccc(NC(=O)COc3ccc(Cl)cc3)cc2)no1
COc1ccc(CNC(=S)Nc2cccc(F)c2)cc1
CCOC(=O)C1=C(O)C(=O)N(CCCn2ccnc2)C1c1ccc(C)cc1 (stereo unspecified)
Cc1sc2ncn(CC(=O)Nc3cccc(S(N)(=O)=O)c3)c(=O)c2c1-c1ccccc1
Cc1c(=O)n(OCc2ccccc2F)c2ccccc2[n+]1[O-]
COc1ccc(C(C#N)c2cnccn2)cc1OC (stereo unspecified)
O=C(CSc1nc(C2CC2)nc2ccccc12)N1CCCCC1
COC(=O)CCC(=O)OC1(C)C(=O)C=C2C=C(C3CC3)N(c3ccccc3)C=C2C1=O (stereo unspecified)
CCCCCC(=O)NC(NC(=S)N1CCOCC1)C(Cl)(Cl)Cl (stereo unspecified)
COc1ccccc1Nc1ncnc2c1cnn2-c1cccc(C)c1

Potency, active:
Cc1ccc(/C=C2\CCC3=C2OC(N)=C(C#N)C3c2ccc(C)cc2)cc1 (stereo unspecified) 8.05 µM
COc1ccc(-[n+]2c(C)cc(/C=C3\Sc4ccccc4N3C)cc2C)cc1 5.7 µM
